Data on 12 molecules can be found in paper PMC12529666, “Dysregulation of AGO2-miRNA dynamics underlies the AGO2-associated Lessel–Kreienkamp syndrome”.

First the molecules themselves.
B1: ACGCTTTG (ssRNA)
RNA 1: GAGUUCUACAGUCCGACGAUCCCAACACGCUUUGCACCUGGAAUUCUCGGGUGCCAA
RNA 2: UGGAGUGUGACAAUGGUGUUUG
DNA 1: GATCGTCGGACTGTAGAACTC
DNA 2: TTGGCACCCGAGAATTCCA
modifications: constant regions annealed to DNA blockers; guide miR-122 5' phosphate
B2: GCATCTCG (ssRNA)
RNA 1: GAGUUCUACAGUCCGACGAUCCCAACGCAUCUCGCACCUGGAAUUCUCGGGUGCCAA
RNA 2: UGGAGUGUGACAAUGGUGUUUG
DNA 1: GATCGTCGGACTGTAGAACTC
DNA 2: TTGGCACCCGAGAATTCCA
modifications: constant regions annealed to DNA blockers; guide miR-122 5' phosphate
B3: GTACCCTG (ssRNA)
RNA 1: GAGUUCUACAGUCCGACGAUCCCAACGUACCCUGCACCUGGAAUUCUCGGGUGCCAA
RNA 2: UGGAGUGUGACAAUGGUGUUUG
DNA 1: GATCGTCGGACTGTAGAACTC
DNA 2: TTGGCACCCGAGAATTCCA
modifications: constant regions annealed to DNA blockers; guide miR-122 5' phosphate
B4: GTGTCCCG (ssRNA)
RNA 1: GAGUUCUACAGUCCGACGAUCCCAACGUGUCCCGCACCUGGAAUUCUCGGGUGCCAA
RNA 2: UGGAGUGUGACAAUGGUGUUUG
DNA 1: GATCGTCGGACTGTAGAACTC
DNA 2: TTGGCACCCGAGAATTCCA
modifications: constant regions annealed to DNA blockers; guide miR-122 5' phosphate
B5: GCATTTTG (ssRNA)
RNA 1: GAGUUCUACAGUCCGACGAUCCCAACGCAUUUUGCACCUGGAAUUCUCGGGUGCCAA
RNA 2: UGGAGUGUGACAAUGGUGUUUG
DNA 1: GATCGTCGGACTGTAGAACTC
DNA 2: TTGGCACCCGAGAATTCCA
modifications: constant regions annealed to DNA blockers; guide miR-122 5' phosphate
B6: GTGTTCTA (ssRNA)
RNA 1: GAGUUCUACAGUCCGACGAUCCCAACGUGUUCUACACCUGGAAUUCUCGGGUGCCAA
RNA 2: UGGAGUGUGACAAUGGUGUUUG
DNA 1: GATCGTCGGACTGTAGAACTC
DNA 2: TTGGCACCCGAGAATTCCA
modifications: constant regions annealed to DNA blockers; guide miR-122 5' phosphate
B7: ACGCCCTG (ssRNA)
RNA 1: GAGUUCUACAGUCCGACGAUCCCAACACGCCCUGCACCUGGAAUUCUCGGGUGCCAA
RNA 2: UGGAGUGUGACAAUGGUGUUUG
DNA 1: GATCGTCGGACTGTAGAACTC
DNA 2: TTGGCACCCGAGAATTCCA
modifications: constant regions annealed to DNA blockers; guide miR-122 5' phosphate
B8: GTATTTCG (ssRNA)
RNA 1: GAGUUCUACAGUCCGACGAUCCCAACGUAUUUCGCACCUGGAAUUCUCGGGUGCCAA
RNA 2: UGGAGUGUGACAAUGGUGUUUG
DNA 1: GATCGTCGGACTGTAGAACTC
DNA 2: TTGGCACCCGAGAATTCCA
modifications: constant regions annealed to DNA blockers; guide miR-122 5' phosphate
B9: GTGTTTTG (ssRNA)
RNA 1: GAGUUCUACAGUCCGACGAUCCCAACGUGUUUUGCACCUGGAAUUCUCGGGUGCCAA
RNA 2: UGGAGUGUGACAAUGGUGUUUG
DNA 1: GATCGTCGGACTGTAGAACTC
DNA 2: TTGGCACCCGAGAATTCCA
modifications: constant regions annealed to DNA blockers; guide miR-122 5' phosphate
B10: ACGTCCCG (ssRNA)
RNA 1: GAGUUCUACAGUCCGACGAUCCCAACACGUCCCGCACCUGGAAUUCUCGGGUGCCAA
RNA 2: UGGAGUGUGACAAUGGUGUUUG
DNA 1: GATCGTCGGACTGTAGAACTC
DNA 2: TTGGCACCCGAGAATTCCA
modifications: constant regions annealed to DNA blockers; guide miR-122 5' phosphate
B11: ACGTTTCG (ssRNA)
RNA 1: GAGUUCUACAGUCCGACGAUCCCAACACGUUUCGCACCUGGAAUUCUCGGGUGCCAA
RNA 2: UGGAGUGUGACAAUGGUGUUUG
DNA 1: GATCGTCGGACTGTAGAACTC
DNA 2: TTGGCACCCGAGAATTCCA
modifications: constant regions annealed to DNA blockers; guide miR-122 5' phosphate
B12: ACGTTCTG (ssRNA)
RNA 1: GAGUUCUACAGUCCGACGAUCCCAACACGUUCUGCACCUGGAAUUCUCGGGUGCCAA
RNA 2: UGGAGUGUGACAAUGGUGUUUG
DNA 1: GATCGTCGGACTGTAGAACTC
DNA 2: TTGGCACCCGAGAATTCCA
modifications: constant regions annealed to DNA blockers; guide miR-122 5' phosphate

Chain of AGO2 L192P (Q9UKV8 whole entry L192P/S387D/S824A/S828D/S831D/S834A): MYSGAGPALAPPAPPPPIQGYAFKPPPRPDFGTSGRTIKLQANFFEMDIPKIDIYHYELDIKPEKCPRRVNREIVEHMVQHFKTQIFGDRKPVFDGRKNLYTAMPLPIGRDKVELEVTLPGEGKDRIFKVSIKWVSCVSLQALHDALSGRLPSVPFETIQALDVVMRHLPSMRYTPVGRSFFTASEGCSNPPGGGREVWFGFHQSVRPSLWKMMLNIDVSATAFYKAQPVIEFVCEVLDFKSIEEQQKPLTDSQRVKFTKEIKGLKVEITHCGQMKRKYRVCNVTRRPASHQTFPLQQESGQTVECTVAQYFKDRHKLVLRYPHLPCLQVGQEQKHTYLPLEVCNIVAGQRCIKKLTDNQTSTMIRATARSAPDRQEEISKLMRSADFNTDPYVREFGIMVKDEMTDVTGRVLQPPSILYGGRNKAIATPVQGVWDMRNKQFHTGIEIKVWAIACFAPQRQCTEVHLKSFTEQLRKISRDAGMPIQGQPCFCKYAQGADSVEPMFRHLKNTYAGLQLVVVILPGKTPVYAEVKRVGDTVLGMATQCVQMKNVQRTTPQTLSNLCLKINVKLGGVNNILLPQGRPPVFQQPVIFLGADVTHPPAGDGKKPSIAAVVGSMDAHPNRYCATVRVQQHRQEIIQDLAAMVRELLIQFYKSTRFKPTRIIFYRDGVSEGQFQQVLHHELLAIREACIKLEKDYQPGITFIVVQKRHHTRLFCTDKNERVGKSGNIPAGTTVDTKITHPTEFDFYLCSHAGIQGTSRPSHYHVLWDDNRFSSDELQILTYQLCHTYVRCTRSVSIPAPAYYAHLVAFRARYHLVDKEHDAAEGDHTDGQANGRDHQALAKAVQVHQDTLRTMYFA
Chain of AGO2 A367P (Q9UKV8 whole entry A367P/S387D/S824A/S828D/S831D/S834A): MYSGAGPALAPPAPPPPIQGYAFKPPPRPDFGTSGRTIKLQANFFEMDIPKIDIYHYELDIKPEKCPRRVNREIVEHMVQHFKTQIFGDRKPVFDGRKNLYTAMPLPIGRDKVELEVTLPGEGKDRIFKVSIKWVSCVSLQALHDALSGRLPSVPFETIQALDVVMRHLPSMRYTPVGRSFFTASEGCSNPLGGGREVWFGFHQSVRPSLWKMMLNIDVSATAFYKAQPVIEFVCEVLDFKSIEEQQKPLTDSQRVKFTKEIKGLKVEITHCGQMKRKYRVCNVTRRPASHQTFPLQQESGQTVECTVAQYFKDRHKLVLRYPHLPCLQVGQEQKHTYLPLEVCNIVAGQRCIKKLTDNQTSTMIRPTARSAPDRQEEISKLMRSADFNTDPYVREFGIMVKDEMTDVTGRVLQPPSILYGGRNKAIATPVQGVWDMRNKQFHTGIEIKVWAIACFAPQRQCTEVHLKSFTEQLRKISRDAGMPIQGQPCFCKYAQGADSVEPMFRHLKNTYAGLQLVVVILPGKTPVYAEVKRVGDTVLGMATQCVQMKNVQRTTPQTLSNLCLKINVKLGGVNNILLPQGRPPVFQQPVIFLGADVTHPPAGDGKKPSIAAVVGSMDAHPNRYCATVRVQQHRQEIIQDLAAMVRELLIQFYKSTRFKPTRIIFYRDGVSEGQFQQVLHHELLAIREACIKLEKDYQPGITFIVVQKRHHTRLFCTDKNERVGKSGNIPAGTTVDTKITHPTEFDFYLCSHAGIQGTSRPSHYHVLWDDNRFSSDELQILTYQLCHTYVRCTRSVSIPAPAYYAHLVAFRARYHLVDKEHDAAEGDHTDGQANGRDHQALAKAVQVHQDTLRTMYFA
Chain of AGO2 T357M (Q9UKV8 whole entry T357M/S387D/S824A/S828D/S831D/S834A): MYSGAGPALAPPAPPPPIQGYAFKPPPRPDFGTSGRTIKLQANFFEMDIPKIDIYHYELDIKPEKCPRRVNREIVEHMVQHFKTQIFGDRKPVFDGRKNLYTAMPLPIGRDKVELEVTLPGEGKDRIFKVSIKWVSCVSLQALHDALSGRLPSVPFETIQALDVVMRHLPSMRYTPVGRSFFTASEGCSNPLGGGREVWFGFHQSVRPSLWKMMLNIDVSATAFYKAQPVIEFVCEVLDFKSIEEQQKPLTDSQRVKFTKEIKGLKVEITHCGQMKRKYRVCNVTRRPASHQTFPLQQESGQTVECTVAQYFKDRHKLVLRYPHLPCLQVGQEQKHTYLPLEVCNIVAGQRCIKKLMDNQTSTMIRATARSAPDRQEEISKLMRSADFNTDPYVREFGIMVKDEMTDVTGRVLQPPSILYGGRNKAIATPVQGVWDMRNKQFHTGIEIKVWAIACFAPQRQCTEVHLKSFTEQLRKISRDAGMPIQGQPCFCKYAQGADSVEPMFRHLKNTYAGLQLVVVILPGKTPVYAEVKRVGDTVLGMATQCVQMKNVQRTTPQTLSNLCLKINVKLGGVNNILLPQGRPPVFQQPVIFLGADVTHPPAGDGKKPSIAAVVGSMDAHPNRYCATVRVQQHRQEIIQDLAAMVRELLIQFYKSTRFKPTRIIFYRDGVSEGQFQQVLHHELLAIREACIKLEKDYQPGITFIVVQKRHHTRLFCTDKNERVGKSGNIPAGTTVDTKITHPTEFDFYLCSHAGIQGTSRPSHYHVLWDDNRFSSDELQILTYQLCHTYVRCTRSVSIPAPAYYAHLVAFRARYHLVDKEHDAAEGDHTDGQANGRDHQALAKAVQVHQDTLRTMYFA

The target of the first experiment is AGO2 L192P (Homo sapiens, UniProt Q9UKV8 1-859, L192P;S387D;S824A;S828D;S831D;S834A). As to the kind of experiment: RNA Bind-n-Seq (nitrocellulose filter binding and sequencing); miR-122 guide loaded in AGO2; 60 min incubation; 30 mM Tris pH 8.0, 100 mM potassium acetate, 2 mM magnesium acetate, 0.5 mM TCEP, 0.005% NP-40, 0.01 mg/ml yeast tRNA; 3 nM AGO2-miR-122, 100 nM RNA library; 60; high values mean tight binding. The settings on record: protein: recombinant; tags: His6 (N-terminal, pFastBac HTA). The gist of the method:
(§1)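 Fold enrichment is each target's read fraction divided by its read fraction in the input library. Sf9 insect cells expressed His-tagged AGO2 from baculovirus; the protein was loaded with a synthetic guide RNA and purified by Ni-NTA and a biotinylated capture oligo. The bound RNA was extracted, reverse-transcribed, barcode-amplified and sequenced on Illumina.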
Take B1: the binding signal was 0.36 fold enrichment over input.

As for B2, the binding signal is 0.321 fold enrichment over input.

On to B3, for which the binding signal was 0.344 fold enrichment over input.

Take B4: the binding signal was 0.344 fold enrichment over input.

With B5, the binding signal was 0.36 fold enrichment over input.

For B6, the binding signal is 0.435 fold enrichment over input.

Regarding B7, the binding signal is 0.4 fold enrichment over input.

As for B8, the binding signal was 0.381 fold enrichment over input.

In the case of B9, the binding signal was 0.344 fold enrichment over input.

Consider B10, for which the binding signal was 0.332 fold enrichment over input.

Turning to B11, the binding signal is 0.338 fold enrichment over input.

B12: the binding signal was 0.334 fold enrichment over input.

The target of another experiment is AGO2 A367P (Homo sapiens, UniProt Q9UKV8 1-859, A367P;S387D;S824A;S828D;S831D;S834A). The description is as above. The settings on record: protein: recombinant; tags: His6 (N-terminal, pFastBac HTA). The gist of the method:
as §1
Consider B1, for which the binding signal is 0.134 fold enrichment over input.

Consider B2, for which the binding signal was 0.121 fold enrichment over input.

B3: the binding signal is 0.129 fold enrichment over input.

Take B4: the binding signal is 0.126 fold enrichment over input.

For the molecule B5, the binding signal was 0.127 fold enrichment over input.

As to B6, the binding signal is 0.156 fold enrichment over input.

With B7, the binding signal was 0.147 fold enrichment over input.

Take B8: the binding signal was 0.127 fold enrichment over input.

As to B9, the binding signal was 0.129 fold enrichment over input.

Turning to B10, the binding signal is 0.141 fold enrichment over input.

Take B11: the binding signal is 0.13 fold enrichment over input.

With B12, the binding signal is 0.128 fold enrichment over input.

Another experiment addresses AGO2 T357M (Homo sapiens, UniProt Q9UKV8 1-859, T357M;S387D;S824A;S828D;S831D;S834A). The description is as above. Conditions: protein: recombinant; tags: His6 (N-terminal, pFastBac HTA). The gist of the method:
as §1
For the molecule B1, the binding signal was 0.52 fold enrichment over input.

With B2, the binding signal was 0.4 fold enrichment over input.

In the case of B3, the binding signal was 0.483 fold enrichment over input.

B4: the binding signal was 0.447 fold enrichment over input.

Consider B5, for which the binding signal is 0.449 fold enrichment over input.

Regarding B6, the binding signal is 0.531 fold enrichment over input.

In the case of B7, the binding signal is 0.519 fold enrichment over input.

Regarding B8, the binding signal is 0.515 fold enrichment over input.

For B9, the binding signal was 0.483 fold enrichment over input.

For B10, the binding signal is 0.443 fold enrichment over input.

Take B11: the binding signal was 0.445 fold enrichment over input.

As to B12, the binding signal was 0.445 fold enrichment over input.
